Among the data in PubChem BioAssay (NCATS) are Potency values, retold here.

Several values for one entry are separate records, joined by “and”; a condition that tells them apart may be missing. Equal values may be shown once. Results filed as inconclusive are left out. A structure can be active in one record and inactive in another. Activity calls are given as the source filed them. Calls follow the shape of the dose curve; as a rule, active = well fitted curve in the direction sought with a large enough effect; inconclusive = small, poorly fitted or top-dose-only effect, or another doubt; inactive = no such curve, though single readings can be large; an effect the other way counts as inactive or inconclusive.

The nature of test [1]: Primary qHTS for inhibitors of nuclear receptor binding SET domain protein 2 (NSD2) in an isogenic RCH-ACV NSD2 p.E1099K mutant (9B) (AID 1645876). The note with it: RCH-ACV NSD2 E1099K (9B) viability, CellTiter-Glo, 72 h; series mostly up to 44.9 µM.
Test [2] is described as follows: Primary qHTS for inhibitors of nuclear receptor binding SET domain protein 2 (NSD2) in an RCH-ACV wild type WT cells (2C) (AID 1645877). The note with it: RCH-ACV (leukaemia line) NSD2 WT (2C) viability, CellTiter-Glo, 72 h; series mostly up to 44.9 µM.
Also: nearly all actives have a fitted effect of over 70% in size.
Potency is read from the fitted curve at half-maximal effect.

In the case of `COc1ccc(Cn2ccc3ccc(C(=O)NO)cc32)cc1`, the Potency in test [1] was 9.16 µM (active) and 13.2 µM (active); in test [2], 16.3 µM (active) and 8.33 µM (active). For `N[C@@H](CC(=O)N1CCn2c(nnc2C(F)(F)F)C1)Cc1cc(F)c(F)cc1F`, the Potency result in test [1] and in test [2] was “inactive” in each case. For `CN1c2ccccc2C(=O)N2CCc3c([nH]c4ccccc34)C21` (configuration not stated), the Potency in test [1] was 2.09 µM (active); in test [2], 1.32 µM (active). As for `Cc1ccc(NC(=O)c2ccc(CN3CCN(C)CC3)cc2)cc1Nc1nc(-c2cccnc2)cs1`, the Potency in test [1] was 14.6 µM (active) and 14.8 µM (active); in test [2], 18.4 µM (active) and 14.8 µM (active). Turning to `COc1cc2c(cc1Cc1cccc(Cl)c1F)c(=O)c(C(=O)O)cn2[C@H](CO)C(C)C`, the Potency in test [1] is 7.42 µM (active); in test [2], 5.25 µM (active).

On to `O=C1NC(=O)C(c2cnc3ccccn23)=C1c1cn2c3c(cccc13)CN(C(=O)N1CCOCC1)CC2`, for which the Potency in test [1] and in test [2] was 0.0148 µM (active) each time. Turning to `COc1cc2ncn(-c3cc(OCc4ccccc4S(C)(=O)=O)c(C#N)s3)c2cc1OC`, the Potency result in test [1] and in test [2] was “inactive” in each case. As for `N#CC(c1ccnc(NCCc2cccnc2)n1)c1nc2ccccc2s1` (configuration not stated), the Potency in test [1] and in test [2] was 14.8 µM (active) each time.

Consider `CCN(CCO)CCCOc1ccc2c(Nc3cc(CC(=O)Nc4cccc(F)c4)[nH]n3)ncnc2c1`, for which the Potency in test [1] was 5.9 µM (active); in test [2], 0.132 µM (active). Regarding `COc1ccc(-c2oc3c(CC=C(C)C)c(O)cc(O)c3c(=O)c2O)cc1`, the Potency entry in test [1] and in test [2] was “inactive” each time. As to `NC(=O)c1noc([C@H](CCCC2CCCCC2)CC(=O)NO)n1`, the Potency was 1.86 µM (active) in test [1] and 1.66 µM (active) in test [2].

In the case of `CN1CC(=O)NC1=NC(=O)Nc1cccc(Cl)c1`, the Potency entry in test [1] and in test [2] was “inactive” in each case. Take `Cc1nc(NC(=O)N2CCC[C@@H]2C(N)=O)sc1-c1csc(C(C)(C)C)n1`: the Potency in test [1] and in test [2] was 7.31 µM (active) throughout. For `NC[C@H]1O[C@H](O[C@@H]2[C@@H](O)[C@@H](O[C@H]3O[C@H](CO)[C@@H](O)[C@H](N)[C@@H]3O)[C@H](N)C[C@@H]2N)[C@H](O)[C@@H](O)[C@H]1O`, the Potency result in test [1] and in test [2] was “inactive” throughout. As for `CC[C@@H]([C@H](C)O)n1ncn(-c2ccc(N3CCN(c4ccc(OCC5CO[C@@](Cn6cncn6)(c6ccc(F)cc6F)C5)cc4)CC3)cc2)c1=O` (some centres not stated), the Potency entry in test [1] and in test [2] was “inactive” throughout. Regarding `Cc1cccc(-c2[nH]c(C(C)(C)C)nc2-c2ccc3c(c2)OCO3)n1`, the Potency was 4.61 µM (active) and 4.17 µM (active) in test [1]; 4.11 µM (active) and 4.17 µM (active) in test [2]. As for `Cc1cc2c(cc1C1(c3ccc(C(=O)O)cn3)CC1)C(C)(C)CCC2(C)C`, the Potency result in test [1] and in test [2] was “inactive” each time.

`N#CC1(c2cccc(C(=O)Nc3cc(Oc4ccc5nc(NC(=O)C6CC6)sc5n4)ccc3F)c2Cl)CC1`: the Potency in test [1] was 1.83 µM (active) and inactive; in test [2] it was 3.65 µM (active) and inactive. Take `Cc1ccc(C(=O)N(CCCN)[C@@H](c2nc3cc(Cl)ccc3c(=O)n2Cc2ccccc2)C(C)C)cc1`: the Potency in test [1] and in test [2] was 0.0132 µM (active) each time. For `COc1ccc2nc3cc(Cl)ccc3c(Nc3cc(CN4CCCC4)c(O)c(CN4CCCC4)c3)c2n1`, the Potency in test [1] and in test [2] was 2.95 µM (active) throughout. Regarding `CCCCC(C)(C)[C@H](O)C=C[C@H]1[C@H](O)CC(=O)[C@H]1CC=CCCCC(=O)O`, the Potency result in test [1] and in test [2] was “inactive” each time.

On to `O=C(NCCCCN1CCOCC1)c1cc2ccccc2o1`, for which the Potency entry in test [1] and in test [2] was “inactive” in each case. `C=CC(=O)Nc1cccc(Sc2nc(Nc3ccc(N4CCN(C)CC4)cc3)ncc2Cl)c1`: the Potency is 2.9 µM (active) and 2.95 µM (active) in test [1]; 2.3 µM (active) and 2.63 µM (active) in test [2]. `Cc1ccc(S(=O)(=O)OCC(=O)Nc2ccc(C(=O)O)c(O)c2)cc1`: the Potency result in test [1] and in test [2] was “inactive” each time.

With `O=C1C(c2c(O)[nH]c3ccccc23)=Nc2ccccc21`, the Potency in test [1] was 8.93 µM (active) and inactive; in test [2], 2.24 µM (active) and inactive. Regarding `CC[C@H](C=C[C@@H](C)[C@H]1CC[C@H]2[C@@H]3CC=C4C[C@@H](O)CC[C@]4(C)[C@@H]3CC[C@]12C)C(C)C`, the Potency entry in test [1] and in test [2] was “inactive” throughout. As for `COc1nc(C)cnc1NS(=O)(=O)c1cccnc1-c1ccc(-c2nnco2)cc1`, the Potency result in test [1] and in test [2] was “inactive” each time.

Turning to `CC(C)(F)C[C@H](N[C@@H](c1ccc(-c2ccc(S(C)(=O)=O)cc2)cc1)C(F)(F)F)C(=O)NC1(C#N)CC1`, the Potency result in test [1] and in test [2] was “inactive” each time. `O=C(Nc1cccc(Cl)c1)Nc1ncc(CCNc2ncnc3ccsc23)s1`: the Potency was 1.86 µM (active) in test [1] and 0.0295 µM (active) in test [2]. For the compound `CN(C(Cc1ccc(OS(=O)(=O)c2cccc3cnccc23)cc1)C(=O)N1CCN(c2ccccc2)CC1)S(=O)(=O)c1cccc2cnccc12` (configuration not stated), the Potency was 7.31 µM (active) in test [1] and 6.51 µM (active) in test [2]. For `NC(=O)c1ccc(N(C(N)=O)c2c(F)cccc2F)nc1-c1ccc(F)cc1F`, the Potency result in test [1] and in test [2] was “inactive” throughout.

Regarding `CC1CNc2c(cccc2S(=O)(=O)N[C@@H](CCCN=C(N)N)C(=O)N2CC[C@@H](C)C[C@@H]2C(=O)O)C1` (some centres not stated), the Potency result in test [1] and in test [2] was “inactive” in each case.

For `CC[C@H](C)n1cc(C)c2c(C(=O)NCc3c(C)cc(C)[nH]c3=O)cc(-c3ccc(N4CCNCC4)nc3)cc21`, the Potency in test [1] was 18.6 µM (active); in test [2] it was 16.6 µM (active).

`COc1c(C)cnc(Cn2cnc3c(Cl)nc(N)nc32)c1C`: the Potency in test [1] was 0.235 µM (active); in test [2], 0.263 µM (active). The corresponding values for `COc1cc2c(cc1OC)CC(=O)N(CCCN(C)C[C@H]1Cc3cc(OC)c(OC)cc31)CC2` are “inactive” and “inactive”. On to `CN1CCN(c2ncc(-c3cc(Cl)cc(Cl)c3Cl)c(N)n2)CC1`, for which the Potency in test [2] was 18.6 µM (active).

Take `COc1cccc(OC)c1-c1cc(C(=O)NC2(C(=O)O)C3CC4CC(C3)CC2C4)nn1-c1ccnc2cc(Cl)ccc12` (configuration not stated): in test [2], the Potency entry is “inactive”. Regarding `CCCCc1ccc(NS(=O)(=O)c2ccc(C)c(C(=O)N3CCN(c4cccc(C)c4C)CC3)c2)cc1`, in test [2], the Potency entry is “inactive”. Same read-out and setting: the same measure for `C[C@]12CC[C@@H]3c4ccc(O)cc4CC[C@H]3[C@H]1[C@@H](O)[C@@H](O)[C@H]2O`: “inactive”; for `CN(C)S(=O)(=O)c1ccc2c(c1)C(=Cc1cc3c([nH]1)CCCC3)C(=O)N2`: 2.95 µM (active). Turning to `O=C1CN2Cc3c(ccc(Cl)c3Cl)N=C2N1`, the Potency result in test [1] and in test [2] was “inactive” in each case.
